For assay [1], the system named is Wnt5a (protein binding on small-molecule microarray). In words: small molecules binding Wnt5a protein – biophysical, small-molecule microarray, 635/667 nm fluorescence, primary screen (AID 1142).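 Also: fluorescence read at 667 nm with signal to noise per printed feature.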 As to conditions: 635 nm fluorescence, higher = more signal.
A short description of assay [2]: ATP-based viability of Huh7 replicon cells – cell-based, CellTiter-Glo luminescence, basal, 48 h, cytotoxicity control for HCV replication inhibitor project, primary screen (AID 1143).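 Also: Huh7 hepatoma cells carrying a hepatitis C replication reporter with no stimulus; test concentration not given here.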 The note with it: higher = more signal, called active from +8 up or from −8 down.
The nature of assay [3]: Pseudomonas biofilm growth suppression – PAO1 strain, BacTiter-Glo luminescence, LB-PBS, primary screen (AID 1144). As to conditions: P. aeruginosa PAO1 biofilm, 12 h, higher = more signal.
Assay [4] can be described thus: basal CRE-LacZ reporter activity in PC12 – cell-based, unstimulated, primary screen (AID 1145). The note with it: no forskolin, luminescence, 4.5 h, higher = more signal, called active from +8 up or from −8 down.
Assay [5] can be described thus: forskolin-driven CRE-LacZ activity in PC12 – cell-based, CRE-LacZ reporter, forskolin-stimulated, primary screen (AID 1146).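 Also: PC12 cells with 6xCRE LacZ reporter stimulated by forskolin 10 µM; beta-galactosidase reporter signal reflecting CREB driven transcription.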 As to conditions: luminescence, 4.5 h, higher = more signal, called active from +8 up or from −8 down.
In assay [6] the target is Streptavidin (Streptomyces avidinii) (UniProt P22629). In words: compounds binding control protein streptavidin – biophysical, small-molecule microarray, 635/667 nm fluorescence, artefact control for SMM compound annotation, primary screen (AID 1147).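 Also: signal reflects streptavidin binding to arrayed compounds as a control protein.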 The note with it: higher = more signal.
The nature of assay [7]: probe aInhba binding on compound microarray – biochemical, small-molecule microarray, 635/667 nm fluorescence, primary screen (AID 1148).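 Also: score merges 667nm spot fluorescence with signal-to-noise for antibody binding to printed compounds.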 The note with it: higher = more signal.
For assay [8], the target named is Torsin-1A (Homo sapiens) (UniProt O14656). Nature of the assay: TOR1A wild-type binding on microarray – cell lysate, small-molecule microarray, lysate, 635/667 nm, primary screen (AID 1149). As to conditions: COS7 hTOR1A-WT lysate, 635 nm fluorescence, higher = more signal.
The target is the same in assay [9]. In words: torsin A mutant lysate binding on microarrays – cell lysate, small-molecule microarray, COS7 lysate, 635/667 nm fluorescence, primary screen (AID 1150).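 Also: score pools 667 nm emission and signal to noise measuring lysate protein binding.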 As to conditions: COS7 hTOR1A mutant lysate, 635 nm fluorescence, higher = more signal.
In assay [10] the test system is Sonic hedgehog protein (Shh). Nature of the assay: Sonic hedgehog microarray binding compounds – biochemical, small-molecule microarray, 635/667 nm fluorescence, primary screen (AID 1151).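 Also: Shh protein binding to compounds spotted on small-molecule microarray slides; score combines spot fluorescence intensity with signal-to-noise across triplicate slides.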 As to conditions: 635 nm fluorescence, higher = more signal.

Activity calls are given as the source filed them. Unless noted, no rule for the calls is given here.

Chain of Streptavidin (Streptomyces avidinii) (P22629 whole entry, looked up): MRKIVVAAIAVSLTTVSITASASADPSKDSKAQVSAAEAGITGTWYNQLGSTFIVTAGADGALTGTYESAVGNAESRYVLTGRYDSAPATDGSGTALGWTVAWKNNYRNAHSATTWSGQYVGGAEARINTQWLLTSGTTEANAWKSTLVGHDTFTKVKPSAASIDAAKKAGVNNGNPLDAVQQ
Chain of Torsin-1A (Homo sapiens) (O14656 whole entry, looked up): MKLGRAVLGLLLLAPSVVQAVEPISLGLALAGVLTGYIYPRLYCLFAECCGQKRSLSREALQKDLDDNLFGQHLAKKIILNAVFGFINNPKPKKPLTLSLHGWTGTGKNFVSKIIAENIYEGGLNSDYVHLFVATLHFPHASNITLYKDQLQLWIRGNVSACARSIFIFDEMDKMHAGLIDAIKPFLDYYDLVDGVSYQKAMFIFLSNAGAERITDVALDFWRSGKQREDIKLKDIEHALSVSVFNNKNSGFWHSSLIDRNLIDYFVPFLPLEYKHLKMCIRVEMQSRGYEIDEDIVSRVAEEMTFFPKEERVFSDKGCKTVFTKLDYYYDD

In the case of `COCC(=C=CC[C@@H](O)c1ccc(OCCO)cc1)CCO`, the composite z-score in assay [1] was 0.0576; in assay [6] it was -0.471; in assay [7], -0.0762; with Torsin-1A (Homo sapiens) [8], 0.995; in the assay with Torsin-1A (Homo sapiens) [9] it was 0.966; in [10] it was 1.59. In addition, the z-score is -0.258 (inactive) in assay [2], -0.934 (inactive) in assay [3], 0.0986 (inactive) in [4] and -0.482 (inactive) in assay [5].

For the compound `C=CC[C@H](OC(=O)Nc1ccc(SC)cc1)c1ccc(OCCO)cc1`, the composite z-score in [1] was -0.348; in assay [6] it was -0.707; in assay [7] it was -0.112; with Torsin-1A (Homo sapiens) [8], 0.25; in the assay with Torsin-1A (Homo sapiens) [9], 0.154; in assay [10], 1.68. For the same compound, the z-score in assay [2] was -2.69 (inactive); in assay [3], -0.982 (inactive); in assay [4] it was 8.61 (active); in assay [5], 0.938 (inactive).

As to `COCCOC(=O)N1C(=O)[C@@]2(c3cc(C#CCCO)ccc31)[C@H](C(=O)N1CCCCCCC1)[C@H]1C(=O)O[C@H](c3ccccc3)[C@H](c3ccccc3)N1[C@@H]2c1ccccc1OCCO`, the composite z-score in assay [1] was 0.985; in assay [6], 2.6; in assay [7] it was 1.3; in the assay with Torsin-1A (Homo sapiens) [8] it was 1.22; in the assay with Torsin-1A (Homo sapiens) [9], 1.62; in assay [10], 1.68. Further, the z-score in [2] was -2.07 (inactive); in assay [3], 0.893 (inactive); in assay [4], 0.0655 (inactive); in [5], -0.823 (inactive).

For the compound `C=C(C)C1CCC(C(O)C2C=CC3C(=O)N(C)C(=O)C3N2Nc2cc(OC)c(OC)c(OC)c2)CC1` (stereo not given), the composite z-score in [1] was 0.109; in assay [6], 0.889; in assay [7] it was 0.222; in the assay with Torsin-1A (Homo sapiens) [8] it was -0.0834; with Torsin-1A (Homo sapiens) [9] it was 0.44; in assay [10], 1.11. Moreover, the z-score in assay [2] was 0.454 (inactive); in assay [3], 0.253 (inactive); in assay [4], 0.243 (inactive); in assay [5], 0.516 (inactive).

As for `NC(=O)N1C(=O)C2C(C1=O)C1C=C(CCCO)C2C(C2CC2)N1Cc1cccc(OC(F)(F)F)c1` (stereo not given), the composite z-score was -0.352 in [1]; -0.439 in assay [6]; -0.182 in assay [7]; 1.51 with Torsin-1A (Homo sapiens) [8]; 1.59 in the assay with Torsin-1A (Homo sapiens) [9]; 0.393 in assay [10]. Besides, the z-score was -0.458 (inactive) in [2], 1.35 (inactive) in [3], 0.522 (inactive) in assay [4] and 1.62 (inactive) in assay [5].

As to `CC(C)C(CO)N1C(=O)[C@@H]2[C@H]3C(=O)OCC=C[C@H]3OC23C=CCN(C(C)(C)C)C(=O)[C@@H]13` (stereo not given in full), the composite z-score in assay [1] is -0.682; in [6] it was -0.633; in assay [7], -0.0762; with Torsin-1A (Homo sapiens) [8] it was -1.59; in the assay with Torsin-1A (Homo sapiens) [9] it was -0.934; in assay [10], 0.54. The z-score in [2] was -0.342 (inactive); in [3], 0.947 (inactive); in [4], 1.01 (inactive); in assay [5] it was 0.412 (inactive).

Consider `NC(=O)NCC#Cc1ccc2c(c1)[C@]1(C(=O)N2)[C@H](C(=O)N2CCN(c3ncccn3)CC2)[C@H]2C(=O)O[C@H](c3ccccc3)[C@H](c3ccccc3)N2[C@@H]1c1ccc(OCCO)cc1`, for which the composite z-score in assay [1] amounted to 0.388; in assay [6], 0.644; in assay [7] it was 0.0391; with Torsin-1A (Homo sapiens) [8], 0.237; in the assay with Torsin-1A (Homo sapiens) [9], 0.875; in assay [10], 0.963. The z-score was 0.0749 (inactive) in assay [2], -0.534 (inactive) in [3], -0.231 (inactive) in assay [4] and 0.156 (inactive) in assay [5].

For `COCCOC(=O)N1C(=O)[C@@]2(c3cc(C#CCC(C(=O)OC)C(=O)OC)ccc31)[C@H](c1ccc(OCCO)cc1)N1[C@H](c3ccccc3)[C@H](c3ccccc3)OC(=O)[C@H]1[C@@H]2C(=O)Nc1nc2ccccc2s1`, the composite z-score in assay [1] was 0.0015; in [6], 0.067; in assay [7], -0.101; in the assay with Torsin-1A (Homo sapiens) [8], 0.212; in the assay with Torsin-1A (Homo sapiens) [9], 0.264; in [10] it was 1.6. Further, the z-score in assay [2] was -1.79 (inactive); in assay [3], -0.45 (inactive); in [4], 0.0384 (inactive); in [5], 0.282 (inactive).

With `COC(=O)C(CC#Cc1ccc2c(c1)[C@]1(C(=O)N2)[C@H](c2ccc(O)cc2)N2[C@H](c3ccccc3)[C@H](c3ccccc3)OC(=O)[C@H]2[C@@H]1C(=O)N1CCCCCCC1)C(=O)OC`, the composite z-score in assay [1] is 0.851; in assay [6], 1.26; in assay [7], 1.36; with Torsin-1A (Homo sapiens) [8], 0.78; with Torsin-1A (Homo sapiens) [9], 0.592; in [10] it was 0.777. In addition, the z-score in [2] was -3.72 (inactive); in assay [3] it was -1.77 (inactive); in assay [4] it was -0.0515 (inactive); in [5], -0.507 (inactive).

On to `COC(=O)[C@@]1(Cc2ccc(OC)cc2)[C@H]2c3cc(C(=O)N4CCCC4)n(Cc4ccc(S(C)(=O)=O)cc4)c3C[C@H]2CN1C(=O)c1ccccc1`, for which the composite z-score is 0.21 in assay [1]; 1.73 in assay [6]; 0.102 in assay [7]; 0.272 with Torsin-1A (Homo sapiens) [8]; 0.422 with Torsin-1A (Homo sapiens) [9]; -1.12 in [10]. The z-score is -0.86 (inactive) in assay [2], -0.0122 (inactive) in [3], -0.185 (inactive) in assay [4] and -0.755 (inactive) in assay [5].

Regarding `CCCCC(=C=CC[C@H](O)c1ccc(OCCO)cc1)C[C@H](O)COCc1ccccc1`, the composite z-score in assay [1] was -0.0866; in assay [6], -0.499; in assay [7], -0.145; with Torsin-1A (Homo sapiens) [8], -0.327; with Torsin-1A (Homo sapiens) [9], 0.388; in assay [10], 0.571. For the same compound, the z-score is -0.92 (inactive) in [2], 0.403 (inactive) in assay [3], 10.3 (active) in assay [4] and 0.434 (inactive) in assay [5].

With `COc1cc(NN2C(C(O)C3CCCCC3)C=CC3C(=O)N(C)C(=O)C32)cc(OC)c1OC` (stereo not given), the composite z-score in assay [1] was 0.265; in assay [6] it was 2.2; in [7], 0.502; with Torsin-1A (Homo sapiens) [8], -0.176; with Torsin-1A (Homo sapiens) [9] it was 0.358; in assay [10] it was -0.68. Also, the z-score was 0.187 (inactive) in [2], 0.0648 (inactive) in assay [3], -0.133 (inactive) in assay [4] and 0.454 (inactive) in assay [5].

In the case of `COc1cc2c(cc1O)C(c1ccc(CN3CCCC3)cc1)N(C)CC2` (stereo not given), the composite z-score was -0.0821 in [1]; -0.317 in assay [6]; -0.237 in [7]; -0.508 with Torsin-1A (Homo sapiens) [8]; 0.081 with Torsin-1A (Homo sapiens) [9]; -0.0838 in [10]. In addition, the z-score in [2] was -0.383 (inactive); in assay [3] it was 0.374 (inactive); in assay [4], -0.231 (inactive); in assay [5], -0.0347 (inactive).

Turning to `O=C1OCCC/C=C\[C@H]2OC34C=CCN(c5ccc6ccccc6c5)C(=O)[C@H]3N(CCCO)C(=O)[C@@H]4C12` (stereo not given in full), the composite z-score in [1] was -0.482; in [6], -1.3; in assay [7], -0.21; with Torsin-1A (Homo sapiens) [8] it was -0.553; in the assay with Torsin-1A (Homo sapiens) [9], -1.1; in [10] it was -0.339. In addition, the z-score in assay [2] was 0.187 (inactive); in assay [3] it was 2.06 (inactive); in [4], 2.9 (inactive); in assay [5] it was -0.942 (inactive).

As to `COCCCNC(=O)[C@@H]1c2ccccc2C(=O)N(C2Cc3ccccc3C2)[C@H]1c1ccc(CO)cc1`, the composite z-score was -0.0499 in assay [1]; -0.449 in assay [6]; 0.208 in assay [7]; 0.717 with Torsin-1A (Homo sapiens) [8]; -0.184 with Torsin-1A (Homo sapiens) [9]; 0.457 in assay [10]. The z-score in assay [2] was 0.646 (inactive); in [3] it was 0.48 (inactive); in assay [4] it was -0.619 (inactive); in assay [5], -0.67 (inactive).

These data come from PubChem BioAssay.
